Screening results deposited in PubChem by several laboratories.
In the library only some 3.3% were active in any assay of this set; here they are far more common.
H9c2 protect: protects H9c2 cardiomyocytes from peroxide injury | H2O2 injury protection, ATPLite, 2 h | protection from H2O2 cell death, % at 20 µM | actives 0.63% (n = 360,000);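 active = compounds giving at least 50% protection of heart cells from peroxide-induced death in the single-dose screen, raw or plate-pattern-corrected value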;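 note: 0% = DMSO wells with peroxide and 100% = DMSO wells without peroxide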
Efflux pump mplx: blocks antifungal efflux pumps in multiplex yeast assay; S. cerevisiae Candida pump triplex, Nile Red efflux; inhibition, % at 10 µM; actives 0.44% (n = 330,000); AID 485275;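 active = plate passing quality check with inhibition over a set limit, or well fluorescence over plate mean plus 4 SD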;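 note: Nile Red retained in pooled yeast measured as flow cytometry median fluorescence; 0% = buffer negative control and 100% = Enniatin B positive control; higher means more Nile Red kept so more efflux inhibition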
Cl transport mod: modulators of human KCC2 chloride dependent transport. Q9H2X9. KCC2 cells, thallium flux FluoZin-2 fluorescence. B-score of Tl+ flux slope (higher = more flux/activation; lower = inhibition) at 10 µM. actives 2.2% (n = 190,000);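 active = thallium flux slope and its plate-corrected score both differing from the plate sample mean at a set confidence after two filtering rounds, in either direction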;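 note: slope of fluorescence scaled to starting intensity during 10 to 20 s after thallium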
Calb FLC: C. albicans growth modulation with fluconazole; C. albicans CaCi-2 (fluconazole-resistant clinical isolate) + fluconazole, Alamar Blue growth, 48 h; growth inhibition, % (concentration not given with the values); actives 0.57% (n = 300,000); AID 1979;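 active = growth inhibition above about 58% in most replicates, limit read from the data, passing the limit was not always enough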;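 note: all wells also contain fluconazole at 8 µg/ml as a sub-toxic cotreatment; 0% = median of DMSO wells and 100% = median of geldanamycin control wells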
PHOSPHO1 inh: inhibitors of human PHOSPHO1 phosphatase. Q8TCT1. recombinant PHOSPHO1, absorbance phosphatase assay. inhibition, % at 13.3 µM. actives 1.1% (n = 290,000). AID 1565; in the data active = inhibition above about 60%
Target sequence (Q8TCT1 whole entry, looked up): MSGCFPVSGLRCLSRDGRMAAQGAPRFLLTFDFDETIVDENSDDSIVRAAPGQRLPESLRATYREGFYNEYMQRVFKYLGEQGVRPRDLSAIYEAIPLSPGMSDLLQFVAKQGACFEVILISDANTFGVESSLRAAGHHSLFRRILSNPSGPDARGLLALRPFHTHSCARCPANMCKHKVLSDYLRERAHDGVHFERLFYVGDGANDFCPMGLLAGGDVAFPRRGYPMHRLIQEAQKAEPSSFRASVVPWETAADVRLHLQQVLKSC
Active calls of the source: *; ! = a repeat was not active.

Screening C=CC(C)(C)c1c2occc2c(O)c2ccc(=O)oc12 returned H9c2 protect -9.5 and Efflux pump mplx 0.0.
O=C(NCc1csc(-c2cccs2)n1)C1CCC1 was read as H9c2 protect -2.1, Efflux pump mplx -0.1, Cl transport mod -0.407, Calb FLC -18.0 and PHOSPHO1 inh 7.2.
For Cc1c(O)c(CN2CCCCC2)cc2c1oc(=O)c1ccccc12 the results were H9c2 protect 51.6*, Efflux pump mplx 0.2, Cl transport mod -0.304, Calb FLC 5.6 and PHOSPHO1 inh 40.5.
O=C(NC1CCc2ccccc21)c1cc(COc2c(F)cccc2F)on1 (configuration not stated) was read as H9c2 protect -5.7, Efflux pump mplx 0.1, Cl transport mod -2.97, Calb FLC -2.3 and PHOSPHO1 inh 17.7.
For CCOC(=O)CSc1n[nH]c(NC(=O)c2cccc(C)c2)n1 the results were H9c2 protect 3.5, Efflux pump mplx 0.1, Calb FLC -9.3 and PHOSPHO1 inh 60.5*.
`COC(=O)C1CN(C(=O)C(C)Oc2ccc(F)cc2)c2ccccc2O1` (configuration not stated) gave H9c2 protect 5.8, Efflux pump mplx 0.1, Calb FLC -5.9 and PHOSPHO1 inh 15.0.
For CS(=O)(=O)c1[nH]nc(-c2ccccc2)c1C#N the results were H9c2 protect 4.3, Efflux pump mplx 0.5, Cl transport mod -1.07, Calb FLC -11.3 and PHOSPHO1 inh 10.5.
`O=C(Nc1ccc2c(c1)OCCO2)C1CCN(C(=O)c2ccc([N+](=O)[O-])cc2)CC1` gave H9c2 protect 0.8, Efflux pump mplx -0.1, Cl transport mod 0.6, Calb FLC -7.4 and PHOSPHO1 inh 66.2*.
Screening Nc1ncnc(Nc2ccccn2)c1[N+](=O)[O-] returned H9c2 protect 8.5, Efflux pump mplx 0.0, Cl transport mod 0.257, Calb FLC -1.0 and PHOSPHO1 inh 29.5.
Screening O=C(Nc1ccc(S(=O)(=O)Nc2ncccn2)cc1)c1cccc(Br)c1 returned H9c2 protect -0.2, Efflux pump mplx 0.0, Calb FLC -5.4 and PHOSPHO1 inh 14.1.
O=C(NCCN1CCOCC1)c1cc(-c2ccc(F)cc2)nc2ccccc12 was read as H9c2 protect 3.6, Efflux pump mplx -0.2 and Calb FLC 15.9.
O=C1c2ccccc2NC(c2ccc(Cl)cc2Cl)N1Cc1ccccc1 (configuration not stated) was read as H9c2 protect -14.1, Efflux pump mplx -0.2, Cl transport mod -0.085, Calb FLC -0.6 and PHOSPHO1 inh 18.2.
`CC1(CCc2ccccc2)NC(=S)N(c2ccc(Cl)cc2)N1` (configuration not stated) gave H9c2 protect 12.0, Efflux pump mplx 0.2, Cl transport mod -0.0301, Calb FLC 1.4 and PHOSPHO1 inh 32.1.
`S=c1[nH]c(-c2ccccc2)cs1` gave H9c2 protect -8.0, Efflux pump mplx -0.1, Cl transport mod 49.9*, Calb FLC 0.5 and PHOSPHO1 inh 48.4.
O=C1C2C3C=CC(CC3)C2C(=O)N1c1ccc(Br)cc1 (configuration not stated) was read as H9c2 protect 6.2.
Screening CCSC(=O)N=Nc1ccc(O)cc1 returned H9c2 protect -0.6.
Screening Cc1ccccc1NC(=O)c1cc(-c2ccco2)nc2ccccc12 returned H9c2 protect 1.4.
Screening O=C(CCc1nc2ccccc2c(=O)[nH]1)N1CCN(S(=O)(=O)c2ccccc2Br)CC1 returned H9c2 protect 70.6*, Efflux pump mplx -0.1 and Calb FLC 5.1.
For Nn1c(SCC(=O)Nc2ccc3c(c2)OCCO3)nnc1C(F)(F)F the results were H9c2 protect 5.5, Efflux pump mplx 0.0, Cl transport mod -0.37, Calb FLC -1.3 and PHOSPHO1 inh 91.1*.
Screening CC(C)(C)C(=O)NC(=S)NNC(=O)c1ccncc1 returned H9c2 protect 1.3, Efflux pump mplx -0.3, Cl transport mod 0.726, Calb FLC -22.6 and PHOSPHO1 inh 20.3.
For Cc1onc(-c2ccccc2)c1C(=O)OCC(=O)N(CC(C)C)c1c(N)n(Cc2ccccc2)c(=O)[nH]c1=O the results were H9c2 protect 13.7, Efflux pump mplx 0.0 and Calb FLC -12.3.
Screening Cc1ccccc1SCC(=O)OCC(=O)NCc1ccccc1 returned H9c2 protect 1.4 and Efflux pump mplx 0.1.
For CC(=O)c1ccccc1OCCCOc1cccc2cccnc12 the results were H9c2 protect 4.8, Efflux pump mplx 0.0 and Calb FLC 1.2.
Screening Cc1ccc(NCc2nnc(SCC(=O)Nc3ncc(C)s3)n2Cc2ccco2)c(C)c1 returned H9c2 protect 5.8, Efflux pump mplx -0.1, Cl transport mod -0.653, Calb FLC -2.7 and PHOSPHO1 inh 73.2*.
For CC(C)CCCCCCCCCCCCC(=O)NCC(=O)NC1C(O)C(O)C(Nc2ncnc3nc[nH]c23)OC1C(O)CO (configuration not stated) the results were H9c2 protect -0.5.
`Cc1c(Cl)ccc2sc(N3CCN(C(=O)C4=COCCO4)CC3)nc12` gave H9c2 protect -11.8, Efflux pump mplx 0.0 and Calb FLC 21.5.
For O=C1NC(Cc2ccc(O)cc2)c2nc3cc(F)c(F)cc3c(=O)n2-c2cc3ccccc3cc21 (configuration not stated) the results were H9c2 protect 17.5.
Screening COc1cccc(NC(=O)C2CC(=O)n3cnnc3S2)c1 (configuration not stated) returned H9c2 protect -22.1, Efflux pump mplx -0.1 and PHOSPHO1 inh 102.9*.
CSCCCNC(=S)N1CCc2ccccc2C1 was read as H9c2 protect -12.4, Efflux pump mplx -0.1, Cl transport mod -1.37, Calb FLC -19.6 and PHOSPHO1 inh -38.5.
Screening O=c1[nH]c(CSc2nnnn2-c2ccc(Cl)cc2)nc2ccccc12 returned H9c2 protect 40.8, Efflux pump mplx 0.0, Cl transport mod -0.364, Calb FLC inconclusive and PHOSPHO1 inh 19.9.
Screening CCC1Nc2ncnc(N3CCCCC3)c2N(Cc2ccc(Br)cc2)C1=O (configuration not stated) returned H9c2 protect 2.3, Efflux pump mplx 0.0 and Calb FLC -2.0.
For COc1cc(-c2ccc3oc(-c4ccsc4)c(C#CC4(O)CCCCC4)c3c2)cc(OC)c1OC the results were H9c2 protect -6.2 and Calb FLC 16.4.
`CC(=O)Nc1c(I)c(NC(C)=O)c(I)c(C(=O)O)c1I` gave H9c2 protect -2.4, Efflux pump mplx 0.1, Cl transport mod 10.3*!, Calb FLC -6.4 and PHOSPHO1 inh 1.1.
